Many of the other results were omitted from the sample, so hits are more common in it than they were.
Pf Dd2 growth: inhibitors of Plasmodium falciparum Dd2 growth | AID 1347417 | Potency, µM (top dose mostly 28.9 µM), hits mostly inhibitors | P. falciparum Dd2 growth, SYBR Green, 72 h | 4.3% of 120,000 active; active = well fitted inhibition curve with a large enough effect; also: nearly all actives have a fitted effect of over 65% in size
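Infected erythrocytes (Dd2, 0.3% parasitemia, 2.5% hematocrit final) are added to compound in RPMI-1640/Albumax II medium, grown 72 h at 37C in low oxygen, then lysed with saponin/Triton-X containing SYBR Green and read by fluorescence.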
Each line names hits and unclear results; the compound was inactive in the other large screens.

COCC(=O)N1CCC(Cc2nc(C3CCOCC3)no2)CC1	none
COc1cncc(N2CC3(COCC(=O)N(Cc4cccc(OC(F)(F)F)c4)C3)C2)c1	none
O=C1CC2(CCN(Cc3ccc(F)cc3)CC2)Oc2ccccc2N1c1ccccc1	none
COc1ccc(-c2onc(C)c2C)cc1S(=O)(=O)NCC1CCN(Cc2cc(C)ccc2C)CC1	Pf Dd2 growth 11µM
CN1C(=O)[C@@H]2C[C@@H](CN2Cc2ccnc3ccccc23)Oc2ccccc21	none
Cc1ccc(-n2ncc(C(=O)NCCN3CCC(Cc4ccccc4)CC3)c2C2CCN(C(=O)OC(C)(C)C)CC2)cc1	Pf Dd2 growth 3.2µM
CCCc1ccc(S(=O)(=O)N2CCC(c3nnc(-c4cccc(C)c4)o3)CC2)cc1	Pf Dd2 growth 11µM
COc1ccc(S(=O)(=O)N[C@H]2C[C@@H](c3nc(-c4ccc(C)cc4)no3)N(C)C2)cc1	none
COc1ccc(C2c3[nH]c4ccccc4c3CCN2C(=O)CCC2CCCC2)cc1 (stereo not given)	none
COCC1CN(C(C)=O)CC12CCN(C(=O)Cc1ccc(OC)cc1)CC2 (stereo not given)	none
Cc1cccc(NC(=O)Nc2ccc(C)n(CC(=O)NCCN3CCCCC3)c2=O)c1	none
Cc1ccc(C(N)=O)cc1-c1cc(NCc2cccnc2)nc2[nH]ccc12	none
COc1ccc(-n2cc(-c3ccccc3)c3c(SC(C)C(C)=O)ncnc32)cc1 (stereo not given)	none
COCCCNS(=O)(=O)c1cc(-c2onc(C)c2C)ccc1OC	none
O=C(c1ccccc1Br)N1CC(n2cc(COc3ccc(F)cc3)nn2)C1	Pf Dd2 growth 11µM
CCn1cc(CN(C)C2CCc3nn(CC4CC4)c(=O)n3CC2)c(C)n1 (stereo not given)	none
CCN(C(=O)Cn1cc(C(=O)c2ccc(F)cc2)c(=O)c2ccc(C)nc21)c1cccc(C)c1	Pf Dd2 growth 8.9µM
COc1cccc(-c2n[nH]c3c2CC(=O)N(Cc2ccccc2F)C3)c1OC	none
O=C(Nc1cccc(C(F)(F)F)c1)N[C@H]1CO[C@H]2[C@@H]1OC[C@H]2OC(=O)Nc1ccccc1	none
CC1CCCN(c2c(S(=O)(=O)c3ccccc3)cnc3ccc(Cl)cc23)C1 (stereo not given)	none
CC(C)c1ccc(NC(=O)OC[C@H]2C[C@@H]3CCN2C[C@@H]3c2cc(C3CCCCC3)nn2C)cc1	none
O=C(c1nc(-c2ccc(Cl)cc2Cl)c2ccccn12)N1CCCC1	none
CC(C)c1cc(C(=O)NCCc2nc(-c3cccnc3)no2)nc2ncnn12	none
c1ccc(-c2ccc(CN3CCOC[C@H](Oc4cnccn4)C3)cc2)cc1	Pf Dd2 growth 5.6µM
CN1C[C@H](NC2CCC2)CCC[C@@H](C(=O)N(C)Cc2cccnc2)CC1=O	none
O=C1CN(C(=O)Cc2ccccc2)C(c2ccc(F)cc2)c2cc(Br)ccc2N1 (stereo not given)	none
CN(CCN1CCOCC1)C(=O)c1cc(COc2cccc(F)c2)[nH]n1	none
CCOc1cc(=O)n2c(c1C(=O)Nc1cc(C)ccc1OC)CCCC2	none
CCCc1nnc(C[C@@H]2C[C@@H](C(C)C)[C@H](CN3CC[C@H](NC(C)=O)C3)C=C2C)o1	Pf Dd2 growth 5µM
COc1ccccc1CCN1CCCC(CN(C)C(=O)CN2C(=O)CNC2=O)C1 (stereo not given)	none
CCOCC(=O)N1CCC2(CC1)NCCc1c2[nH]c2ccccc12	none
O=C(Cc1cccnc1)N1[C@H]2CC[C@@H]1c1cnc(-c3ccc(F)cc3)nc1C2	none
COCCNC(=O)c1ccc(OC)cc1OC1CCN(Cc2cccc3cccnc23)CC1	none
CN1C(=O)CCCCC1C(=O)NCc1cccc(F)c1 (stereo not given)	none
CN(C)CCNC(=O)c1ccc(-n2c(-c3ccccc3)cc3c2CCCCC3)cc1	Pf Dd2 growth 0.35µM
CC(=O)Nc1ccc(NC(=O)CCNc2c(-c3ccc(F)cc3)nc3cnccn23)cc1	none
Cc1cccc(OCC2CCCN(C(=O)c3sc(C(C)C)nc3C)C2)c1 (stereo not given)	none
COCc1cc(C)nc2c1C(=O)NC(c1ccc(Br)cc1)N2Cc1ccccc1 (stereo not given)	Pf Dd2 growth 10µM
Cn1ccc(NC(=O)C2(C)CCc3cnc(NCc4ccccc4)nc32)n1 (stereo not given)	none
COCCNC(=O)N1CCc2n[nH]c(=O)n2CC1	none
CCN1CCN(CC(O)COc2cccc(CN(C)Cc3cc(C)on3)c2)CC1 (stereo not given)	none
CC(=O)Nc1ccc(S(=O)(=O)NC[C@H]2C[C@@H]3CCN2C[C@@H]3c2cc(-c3ccco3)nc(C)n2)cc1	none
O=C(CCc1nc2ccccc2[nH]1)N1[C@H]2CC[C@@H]1c1cnc(-c3ccc(F)cc3)nc1C2	Pf Dd2 growth 11µM
CCNC(=O)NC[C@H]1C[C@@H]2CCN1C[C@@H]2c1cc(-c2ccccc2)nc(C)n1	none
Cc1ccc(-c2noc(CSc3nnc(Cc4ccccc4)n3-c3cccc(C)c3)n2)cc1	none
COCc1cc(C)nc2sc3c(c12)NC(c1ccccc1C(=O)O)N(c1ccc(OC)cc1)C3=O (stereo not given)	none
COc1ccc(C(=O)NC[C@H]2C[C@@H]3CCN2C[C@@H]3c2cc(-c3ccc(F)cc3)nn2C)cc1	none
COC[C@@H]1CN(C(=O)c2ccc(=O)[nH]c2)C[C@H]1c1ccncc1	none
N#Cc1ccc(O[C@@H]2CCOC[C@H]2NC(=O)CN2CCOC2=O)cc1	none
O=C(c1ccc(CSc2ncccn2)o1)N1CCC2(CCOCC2)CC1	none
Cc1ccc(-n2nc3n(c2=O)CCN(C(=O)Cc2cccc(Cl)c2)C3)cc1	none
CCn1c(CN(C)C)nnc1C1CCN(Cc2cnc(N(C)C)s2)CC1	none
COc1ccc(-c2onc(C)c2C)cc1S(=O)(=O)NCc1ccc(Br)cc1	none
CC(C)CCN1CCCC2(CNc3ccccc3[S+](=O)([O-])N2)C1 (stereo not given)	Pf Dd2 growth 13µM
COCCNC(=O)c1ccc(OC2CCN(Cc3cccc4c3OCO4)CC2)c(Cl)c1	Pf Dd2 growth 7.1µM
COCCOCC(=O)N1CC(Oc2ccc(-c3noc(-c4ccccc4)n3)cc2)C1	none
Cc1nc(-c2ccccc2)cc([C@H]2CN3CC[C@H]2C[C@@H]3CNC(=O)C2CC2)n1	none
Cc1nc(-c2c3n(c(=O)n(CCOc4ccccc4)c2=O)CCCCC3)no1	none
Cc1nc(-c2ccc(F)cc2)cc([C@H]2CN3CC[C@H]2C[C@@H]3CNC(=O)Nc2cccc(C#N)c2)n1	none
COCCNC(=O)c1ccc(OC2CCN(C(=O)[C@@H](C)N)CC2)c(Cl)c1	none
FC(F)(F)c1ccc(O[C@H]2COCCN(Cc3cccnc3)C2)nc1	none
CC(C)c1noc(C2CCCN(C(=O)NC(C)(C)C)CCC(=O)NCC2)n1 (stereo not given)	none
O=C(NC[C@H]1O[C@@H](CO)[C@@H](O)[C@H]1N1CCN(c2ccc(F)cc2)CC1)c1cccs1	none
C=CCN1CC(C(=O)N2CCn3nc(Cc4ccccc4)cc3C2)CC1=O (stereo not given)	none
CCS(=O)(=O)N1CCC2(CC1)CN(C1CCC1)CC2COC (stereo not given)	none
COc1cccc(CN2CCC(c3nn(Cc4ccccc4)c(=O)[nH]3)CC2)c1	none

Compound activity deposited in PubChem BioAssay by National Center for Advancing Translational Sciences (NCATS).
